The record followed here is PubChem BioAssay (Tox21).

Records with an inconclusive call do not appear. Where a call stands in place of a potency, no number is given. Calls of active or inactive are those of the source. Unless noted, calls come from the whole dose curve; as a rule, active = well fitted curve in the direction sought with a large enough effect in the repeat runs; inconclusive = weak or mixed curves; inactive = no such curve, though single readings can be large; an effect the other way counts as inactive or inconclusive.

Sequence of Aryl hydrocarbon receptor (Homo sapiens) (P35869 whole entry, looked up): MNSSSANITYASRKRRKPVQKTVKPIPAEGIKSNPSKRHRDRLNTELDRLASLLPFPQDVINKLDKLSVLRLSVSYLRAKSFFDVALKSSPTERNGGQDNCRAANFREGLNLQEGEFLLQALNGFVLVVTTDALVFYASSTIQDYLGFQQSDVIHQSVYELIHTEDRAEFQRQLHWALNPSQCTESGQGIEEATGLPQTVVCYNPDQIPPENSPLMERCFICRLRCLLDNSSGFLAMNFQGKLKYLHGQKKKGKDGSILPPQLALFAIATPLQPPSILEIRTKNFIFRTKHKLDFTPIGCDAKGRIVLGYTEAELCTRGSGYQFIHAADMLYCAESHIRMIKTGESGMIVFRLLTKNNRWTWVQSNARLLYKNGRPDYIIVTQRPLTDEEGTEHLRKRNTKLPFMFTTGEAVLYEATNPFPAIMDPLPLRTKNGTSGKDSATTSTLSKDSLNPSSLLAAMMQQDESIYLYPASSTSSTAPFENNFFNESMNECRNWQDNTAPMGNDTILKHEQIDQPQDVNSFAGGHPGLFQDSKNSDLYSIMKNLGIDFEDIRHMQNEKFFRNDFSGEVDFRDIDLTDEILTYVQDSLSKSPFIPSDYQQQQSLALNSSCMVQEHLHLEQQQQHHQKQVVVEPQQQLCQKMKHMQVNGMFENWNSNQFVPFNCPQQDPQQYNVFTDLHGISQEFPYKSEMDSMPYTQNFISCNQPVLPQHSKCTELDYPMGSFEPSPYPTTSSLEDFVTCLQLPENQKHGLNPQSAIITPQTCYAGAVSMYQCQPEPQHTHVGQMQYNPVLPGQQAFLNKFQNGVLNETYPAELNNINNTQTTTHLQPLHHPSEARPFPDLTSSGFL

Test system in the first test: not listed separately
The test is described as follows: qHTS assay to identify aromatase inhibitors - cell viability counter screen (AID 743084).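 Note: cells stimulated with testosterone during compound exposure; nearly all actives have a fitted effect of over 55% in size.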 Note: potency is the fitted concentration of half-maximal effect. The settings on record: MCF-7 aro ERE viability, CellTiter-Fluor, 24 h; series mostly up to 70.3 µM. In general terms: Quantitative high-throughput screening tests each substance at several concentrations.
`CC(C)C[C@H](NC(=O)OCC1c2ccccc2-c2ccccc21)C(=O)O`: the Potency entry is “inactive”.
Same read-out and setting: then `c1ccc(CN(CC2=NCCN2)c2ccccc2)cc1`, with “inactive”; and `Cc1ccccc1C(=O)Nc1ccc(C(=O)N2CCCC(O)c3cc(Cl)ccc32)c(C)c1` (stereo not given), with “inactive”.
Still for that read-out and setting: then `CC/C=C\CCOC(=O)C(C)C`, with “inactive”; and `Cc1cc2c(s1)Nc1ccccc1N=C2N1CCN(C)CC1`, with 23.7 µM (active); and `CCN(CC)CCOc1ccc(Cc2ccccc2)cc1`, with “inactive”.

The next test has as its target Aryl hydrocarbon receptor (Homo sapiens) (UniProt P35869). The test is described as follows: qHTS assay to identify small molecule that activate the aryl hydrocarbon receptor (AhR) signaling pathway (AID 743085).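 Note: HG2L7.5c1 human HepG2 liver cells with stably integrated DRE-driven firefly reporter; nearly all actives have a fitted effect of over 15% in size.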 The settings on record: HepG2 AhR-luc (HG2L7.5c1), luciferase, 24 h; series mostly up to 70.3 µM. The procedure, abridged: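 AhR agonist activity is inferred from enhanced light output of a DRE-controlled firefly luciferase reporter in HepG2 cells, measured with ONE-Glo following 24 h treatment at 37C.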
For the molecule `COC(=O)N[C@H](C(=O)N[C@@H](Cc1ccccc1)[C@@H](O)CN(Cc1ccc(-c2ccccn2)cc1)NC(=O)[C@@H](NC(=O)OC)C(C)(C)C)C(C)(C)C`, the Potency result was “inactive”.
Same read-out and setting: with `CC1=NN(c2cc(Cl)c(S(=O)(=O)O)cc2Cl)C(=O)C1N=Nc1ccc(S(=O)(=O)O)cc1` (stereo not given) the entry was “inactive”.
Same read-out and setting: then `CCC(=O)c1ccc2c(c1)N(CCCN(C)C)c1ccccc1S2`, with “inactive”.
Same read-out and setting: with `CN(C)CC[C@@H](c1ccc(Cl)cc1)c1ccccn1` the entry was “inactive”; with `Cc1cc(NS(=O)(=O)c2ccc(N)cc2)nc(C)n1`, “inactive”.
With `CCC/C=C/CO`, the Potency result was “inactive”.
Same read-out and setting: with `CC[C@H]1CC[C@H](NCc2cc3c(cc2OC)[C@H]2C[C@H]2C(=O)N3C)[C@H](c2ccccc2)N1` the entry was “inactive”; with `CC(C)C(=O)OCC(C)(C)C(O)C(C)C` (stereo not given), “inactive”; with `CCCC1CCC(=O)O1` (stereo not given), “inactive”.
On the same count and under the same terms, then `Cc1c[nH]c(=S)[nH]c1=O`, with “inactive”; and `O=C(C(Cl)Cl)N1CCOC12CCCCC2`, with “inactive”.

Test system in the next test: not listed separately
Description: qHTS assay to identify small molecule that activate the aryl hydrocarbon receptor (AhR) signaling pathway - cell viability counter screen (AID 743086).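 Note: HepG2 liver cells carrying the AhR DRE luciferase reporter; nearly all actives have a fitted effect of over 45% in size.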 The settings on record: HepG2-AhR-luc viability, CellTiter-Fluor, 24 h; series mostly up to 70.3 µM. The procedure, abridged: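 HepG2-AhR-luc (HG2L7.5c1) cells, 4000/well, treated 24 h at 37 C with compound; viability measured as CellTiter-Fluor fluorescence after 30 min in the same wells as the luciferase read.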
In the case of `CC(C)C[C@H](NC(=O)OCC1c2ccccc2-c2ccccc21)C(=O)O`, the call was inactive.
Still for that read-out and setting: then `CN(C)CC[C@@H](c1ccc(Cl)cc1)c1ccccn1`, with “inactive”; and `CCOc1ccc(NS(=O)(=O)c2ccc(N)cc2)nn1`, with “inactive”; and `Cc1cc(NS(=O)(=O)c2ccc(N)cc2)nc(C)n1`, with “inactive”.
Still for that read-out and setting: with `CCC/C=C/CO` the entry was “inactive”; with `CC(C)C(=O)OCC(C)(C)C(O)C(C)C` (stereo not given), “inactive”; with `CCCC1CCC(=O)O1` (stereo not given), “inactive”.
On the same count and under the same terms, with `CCCCCCOc1ccc(N)cc1` the entry was “inactive”; with `CC/C=C\CCOC(=O)C(C)C`, “inactive”; with `Cc1c[nH]c(=S)[nH]c1=O`, “inactive”.
Take `O=C(C(Cl)Cl)N1CCOC12CCCCC2`: the molecule was called inactive.

The target in a further test is Peroxisome proliferator-activated receptor gamma (Homo sapiens) (UniProt P37231). Description: qHTS assay to identify small molecule agonists of the peroxisome proliferator-activated receptor gamma (PPARg) signaling pathway (AID 743094; active = well fitted activation curve with a large enough effect in the signal ratio in the repeat runs, not every such curve was filed as active; the % refers to the signal ratio). The settings on record: HEK293H PPARg-UAS-bla, beta-lactamase FRET ratio, 17 h; series mostly up to 57 µM. In a few lines: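 GeneBLAzer PPARg UAS-bla HEK293H cells carrying a stably integrated beta-lactamase reporter were pre-incubated 5 h at 37C, then exposed to compounds in DMSO for 17 h at 37C; LiveBLAzer B/G FRET substrate was added for 1 h at room temperature and fluorescence read.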
Sequence of Peroxisome proliferator-activated receptor gamma (Homo sapiens) (P37231 whole entry, looked up): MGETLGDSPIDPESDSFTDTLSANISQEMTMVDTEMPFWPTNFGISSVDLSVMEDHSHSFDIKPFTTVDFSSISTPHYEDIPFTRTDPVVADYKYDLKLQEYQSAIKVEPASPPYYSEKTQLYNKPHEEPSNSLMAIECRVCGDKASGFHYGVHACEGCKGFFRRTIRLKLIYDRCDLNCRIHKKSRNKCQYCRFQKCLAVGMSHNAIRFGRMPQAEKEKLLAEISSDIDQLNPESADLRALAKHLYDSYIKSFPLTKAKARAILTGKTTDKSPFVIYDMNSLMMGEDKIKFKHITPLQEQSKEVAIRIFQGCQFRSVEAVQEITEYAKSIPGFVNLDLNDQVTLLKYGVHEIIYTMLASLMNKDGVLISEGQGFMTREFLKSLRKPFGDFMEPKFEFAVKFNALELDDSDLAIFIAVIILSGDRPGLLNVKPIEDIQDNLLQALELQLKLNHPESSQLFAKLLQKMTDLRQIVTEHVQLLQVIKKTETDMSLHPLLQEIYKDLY
As for `CC1=NN(c2cc(Cl)c(S(=O)(=O)O)cc2Cl)C(=O)C1N=Nc1ccc(S(=O)(=O)O)cc1` (stereo not given), the Potency result is “inactive”.
The same measure, in the same setting: then `Cc1cc(NS(=O)(=O)c2ccc(N)cc2)nc(C)n1`, with “inactive”; and `CCCC1CCC(=O)O1` (stereo not given), with “inactive”; and `CCCCCCOc1ccc(N)cc1`, with “inactive”.
Same read-out and setting: with `Cc1c[nH]c(=S)[nH]c1=O` the entry was “inactive”; with `Cc1cc2c(s1)Nc1ccccc1N=C2N1CCN(C)CC1`, “inactive”; with `CCN(CC)CCOc1ccc(Cc2ccccc2)cc1`, “inactive”.
